High-throughput results as filed in PubChem BioAssay.
This is a sample that favours compounds with a hit; in the whole collection about 2.6% have one here.
HIF-2a inh: HIF-2a reporter inhibitors, primary screen, luminescence, 786-0 RCC cells; AID 624352, 2012; inhibition, % at 18.8 µM; 360,000 compounds, 0.72% hits; 786-0 RCC cells HIF-2a reporter, luciferase luminescence, overnight;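 active = inhibition of the luminescence signal of 40% or more relative to plate controls, in a single-dose primary screen at 18.75 µM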
KKLEB cytotox: cytotoxicity in KKLEB CF airway cells, primary screen, cytotoxicity control for CF NF-kB inhibitor project, cell-based, uHTS, fluorescence assay plates. KKLEB CF airway cells viability, ATPlite luminescence, overnight; stronger effect = lower value; cells stimulated with P. aeruginosa culture filtrate. activity change (cytotoxicity), % at 5 µM. 360,000 compounds, 0.36% hits;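 active = corrected activity change at or below -50% at 5 µM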
Shn3 3UTR inh: reduction of Shn3 3'UTR firefly luciferase signal, primary screen, Schnurri-3 inhibitor project, cell-based, Clone20 osteoblasts, set 2. Clone20 osteoblast Shn3 3'UTR firefly luciferase, 24 h. inhibition, % at 12.5 µM. 360,000 compounds, 0.52% hits;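 active = mean inhibition of at least 75% with every replicate also reaching 75%; inconclusive = mean inhibition at least 75% but some replicate below; inactive = mean inhibition below 75%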;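 also: 0% = median of neutral control wells and 100% = pilot-screen positive control compound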
Peg3 promoter: Peg3 promoter-driven luciferase inhibitors, primary screen, cell-based, HeLa, luciferase luminescence; inhibition, % at 20 µM; 360,000 compounds, 1.7% hits; HeLa PEG-Prom luciferase reporter, overnight;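 active = inhibition of at least 50% at 20 µM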
CF NFkB block: inhibitors of PAF-induced NF-kB signaling, primary screen, cell-based, GFP fluorescence, uHTS; inhibition, % at 5 µM; 360,000 compounds, 0.86% hits; KKLEB NF-kB-GFP reporter, GFP fluorescence overnight; AID 588850, 2011;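 active = at least 50% inhibition at 5 µM, scaled per plate between neutral and stimulator controls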;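 also: PAF is a Pseudomonas aeruginosa culture filtrate used as stimulus; plate controls were PAF-stimulated DMSO wells for no effect and unstimulated DMSO wells for full effect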
Active calls of the source: *; ? = inconclusive; . = not tested or not shown.

SMILES	HIF-2a inh	KKLEB cytotox	Shn3 3UTR inh	Peg3 promoter	CF NFkB block
O=C(NCCOc1ccc(F)cc1)c1ccccc1SCc1ccccc1	15.9	2.7	-30.1	60.3*	3.5
CN(C)CCCN(C(=O)CCc1ccccc1)c1nc2ccc(Cl)cc2s1	-20.2	-39.5	-25.8	108.0*	33.5
C#CCOCCOCCOCCNc1nc(N2CCN(C(=O)CCCCCCCCCCNC(=O)[C@H](CCCCN)n3cc(C[C@@H](C)CC)nn3)CC2)nc(N2CCN(C(=O)CCCCCCCCCCNC(=O)[C@@H]([C@H](C)O)n3cc(C)nn3)CC2)n1	63.4*	-48.6	95.8*	98.0*	25.9
CCOC(=O)c1cnc(SCC(=O)Nc2sc(C)c(C)c2C#N)nc1N	9.6	-50.0*	15.2	45.4	47.2
CCCc1nc(SCC(=O)N2CCC(Cc3ccccc3)CC2)c2c(=O)n(C)c(=O)n(C)c2n1	-25.3	2.7	5.8	98.7*	28.5
O=C(C=Cc1ccccc1)NCCNC(=O)C=Cc1ccccc1	-19.7	21.3	-14.5	-5.6	-13.3
CCCCC[C@@H](/C=C/C1C(=O)C=C[C@H]1C/C=C\CCCC(=O)OC)OC(C)=O (stereo partly drawn)	10.4	-10.7	36.9	80.5*	29.8
COc1ccc(OC)c(NC(=O)CCCNC(=O)c2ccc(Cl)cc2)c1	10.8	-20.0	-5.9	-0.6	9.8
COc1ccccc1-c1ccc2c(c1)C(C)(Cc1cccc(F)c1)C(=O)N2 (stereo not drawn)	21.5	-11.4	48.0	22.8	6.3
Cc1nc(NC(=O)c2ccco2)sc1-c1csc(Nc2ccc(Cl)cc2Cl)n1	-41.2	-6.7	-17.0	-3.2	22.5
O=C(Nc1ccccc1N1CCCCC1)c1ccc([N+](=O)[O-])o1	10.1	-18.5	-11.0	37.0	-12.7
CCC(=O)N1CCC1(C)C(=O)Nc1ccc(OC)c(OC)c1 (stereo not drawn)	9.4	-13.9	-9.3	2.5	10.6
CC1(C)CC(=O)C=C(c2cccnc2)C1	1.0	7.9	12.0	-0.4	-30.2
CC(=O)N1CCN(c2ccc(NC(=O)c3ccc(Br)o3)cc2Cl)CC1	-96.1	8.0	.	-52.5	-14.3
COc1ccc(C2c3c(ncn(CCCO)c3=N)Oc3ccc4ccccc4c32)cc1 (stereo not drawn)	18.4	-10.8	4.4	82.0*	8.1
CCCCN(CCCC)Cc1cc(=O)oc2cc(OC)c(Cl)cc12	6.6	-0.8	14.3	19.6	-5.2
CCOC(=O)/C=C/C(=O)Nc1ccc(S(=O)(=O)Nc2c(C)cc(C)cc2C)cc1	30.6	-14.7	12.5	47.3	-38.3
OC(COC1CCCCC1)CN1CCCCC1 (stereo not drawn)	1.5	6.8	-12.7	-4.7	0.0
O=S(=O)(Nc1cccnc1)c1cccc(C(F)(F)F)c1	6.7	6.7	13.0	-3.4	-16.6
CCOC(=O)/C=C/C(=O)Nc1ccc(Oc2ccccc2)cc1	33.6	-4.9	2.2	53.9*	-34.8
COc1cccc(-n2c(SCC(=O)N3CCOCC3)nnc2-c2c[nH]c3ccccc23)c1	-11.8	-26.0	-2.6	7.3	30.5
Cc1ccn2c(CNCc3cnn(C)c3)c(C(=O)N3CCCCCC3)nc2c1	-1.1	14.1	6.4	-40.7	-1.9
Cn1ccnc1Sc1cc(NCCCO)c([N+](=O)[O-])c2nonc12	21.5	17.5	44.7	84.6*	-19.1
Cc1cccc(C(C#N)c2nc3ccccc3nc2C(F)(F)F)c1 (stereo not drawn)	8.8	-8.4	7.8	20.6	12.9
O=C(O)/C(CC(=O)c1ccc(Cl)cc1)=N/Nc1ccc([N+](=O)[O-])cc1[N+](=O)[O-]	-7.1	2.0	-6.5	-17.7	9.9
CC(C)c1ccc(NC2CCCN(C(=O)CCN3CCCCO3)C2)cc1 (stereo not drawn)	-5.2	-0.9	-9.9	15.3	-8.5
COC(=O)c1ccccc1Sc1ncnc2onc(C)c12	13.0	-0.2	7.5	100.7*	38.0
O=C1/C(=C/c2ccccc2)SC(=S)N1CC(=O)N1CCCCC1c1cccnc1 (stereo not drawn)	72.9*	-13.7	15.8	58.7*	33.8
CN(C)CCNC(=O)c1ccc(COc2ccc(Cl)cc2Cl)cc1	-72.6	-27.7	-6.7	53.6*	26.3
